Source: PubChem (National Center for Advancing Translational Sciences (NCATS))
D2 ag-1 – agonists of human D2 dopamine receptor; 340,000 compounds, 0.53% hits; activation, % at 2 µM; HEK293 T-REx D2 cells, calcium flux agonist mode;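 active = activation over 3 SD above normal in the single-dose calcium agonist read, cut at about 30% in these data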; also: 0% is about no effect
Target sequence (P14416 whole entry, looked up): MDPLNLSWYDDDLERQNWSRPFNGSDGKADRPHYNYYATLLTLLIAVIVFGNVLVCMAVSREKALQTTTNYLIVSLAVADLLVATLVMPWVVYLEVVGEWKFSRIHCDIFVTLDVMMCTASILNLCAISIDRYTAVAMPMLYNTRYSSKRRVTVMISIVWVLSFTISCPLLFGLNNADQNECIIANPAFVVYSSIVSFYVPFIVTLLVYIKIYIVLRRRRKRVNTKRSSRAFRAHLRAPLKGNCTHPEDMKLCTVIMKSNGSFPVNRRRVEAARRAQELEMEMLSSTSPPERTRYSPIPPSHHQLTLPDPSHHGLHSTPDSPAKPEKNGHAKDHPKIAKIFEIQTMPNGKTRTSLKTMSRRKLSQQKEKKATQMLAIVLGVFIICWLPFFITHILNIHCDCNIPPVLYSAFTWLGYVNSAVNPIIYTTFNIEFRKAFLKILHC
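Tetracycline-induced HEK293 Trex cells with D2 receptor force-coupled to calcium signaling, plated overnight at 30 C and loaded with no-wash calcium dye. Calcium flux read kinetically for 180 s after compound addition; responses flag agonists.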
D2 PAM-1 – positive allosteric modulators of human D2 dopamine receptor; DiscoveRx D2 beta-arrestin cells, luminescence, 90 min; 100% = 57 uM dopamine signal; potentiation, % (concentration not given with the values); AID 624464; P14416; 360,000 compounds, 0.23% hits; in the data active = potentiation above about 50%
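PathHunter D2 cells, attached overnight at 37 deg C, received compound in DMSO plus dopamine at EC20 (50 nM final) for 90 min at 37 deg C. Beta-arrestin recruitment was read as luminescence after 1 h with detection reagent at ambient temperature.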
D2 PAM-2 – positive allosteric modulators of human D2 dopamine receptor; P14416; HEK293 T-REx D2, calcium flux, EC20 dopamine potentiation; potentiation, % at 10 µM; 340,000 compounds, 0.34% hits; AID 485347;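 active = potentiation over 3 SD above the plate norm, cut at about 30% in these data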; also: 0% is about no effect
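Cells plated with tetracycline inducer and held overnight at 30 C; calcium dye loaded 30–90 min at room temperature; baseline taken, compound added and read 180 s; EC20 dopamine then added and read 180 s.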
D2 antagonist – antagonizes the human D2 dopamine receptor; P14416; HEK293 TREx D2 cells, calcium flux, dopamine EC80; inhibition, % at 10 µM; 340,000 compounds, 2% hits; in the data active = inhibition above about 30%; inactive = below that, where a call was filed; also: 0% is about no effect
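Read-out: kinetic calcium fluorescence (1 cycle/s) in inducible HEK293 T-REx D2 cells after an EC80 dopamine addition that followed 180 s compound preincubation. Loss of the dopamine response indicates antagonism.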
D2 ag-2 – human D2 receptor agonism in beta-arrestin assay; P14416; AID 624465; DiscoveRx PathHunter D2 beta-arrestin, luminescence, 90 min; 100% = 57 uM dopamine signal; 360,000 compounds, 0.084% hits; activation, % (no concentration beside the values); in the data active = activation above about 40%
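DiscoveRx PathHunter D2 beta-arrestin cells (2,100/well) attached overnight, then compound-stimulated 90 min at 37 C in HBSS/10 mM HEPES/0.1% Tween-20 buffer; beta-galactosidase complementation read by luminescence after 1 h at ambient temperature. Dopamine 57 uM final (EC100) as control.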
* hit, by the source's call; u = inconclusive; x = no result given. Shown are actives, neighbours in structure and some others; about 2.4% of the full set was active somewhere.

SMILES	D2 ag-1	D2 PAM-1	D2 PAM-2	D2 antagonist	D2 ag-2
COc1cc(C(=O)O/N=C2/C=CC(=O)C(C)=C2C)cc(OC)c1OC	0	72*	0	5	u
CCC(=O)Nc1ccc(N/C(N)=N/c2nc(C)cc(C)n2)cc1	1	-21	4	2	-3
CCCCN(C)CCCNC(=O)c1cn(C)c2ccc(S(=O)(=O)N(C)C3CCCCC3)cc2c1=O	1	-16	7	34*	0
Cc1ccc(NC(=O)c2cccc(S(=O)(=O)N3CCc4ccccc4C3)c2)nc1	0	-3	5	31*	-2
CCN(CC(=O)Nc1c(F)cccc1F)C(=O)Cc1c(C)nc2ccccc2c1C	0	-9	0	4	-6
COc1cccc(-c2csc(N3CCN(C(=S)Nc4cccc(C)c4)CC3)n2)c1	-1	-15	15	86*	-5
CSc1ncc2c(n1)-c1ccccc1N(Cc1ccccc1)S2(=O)=O	0	x	-6	x	x
Cc1cccc(C)c1NC(=O)CCCSc1nc2ccccc2s1	-1	-21	8	-4	-3
CCc1cccc(C)c1NC(=O)Cn1cc2c(n1)CCCC2	0	x	-3	x	x
CCOC(=O)Cn1c(=O)oc2cc(S(=O)(=O)N3CCN(c4cccc(Cl)c4)CC3)ccc21	0	x	2	x	x
CCOc1ccc(CN2CCC(n3nccc3NC(=O)c3ccccc3OC)CC2)cc1	0	-39	-26	38*	-5
CCN(CC)S(=O)(=O)N1CCN(S(=O)(=O)N2CCOCC2)CC1	-1	-1	14	-21	3
COc1ccc(C(O)(CCC(C)C)C(CN2CCOCC2)c2ccc(Cl)cc2)cc1 (stereo not drawn)	0	0	41*	0	-1
O=C1CC(=O)Nc2cc(S(=O)(=O)Nc3cccc(C(F)(F)F)c3)ccc2N1	0	8	1	30*	2
COc1cccc(-n2c(SCC(=O)Nc3nnc(C)s3)nc3c([nH]c4ccccc43)c2=O)c1	1	x	-1	x	x
CN(C)CCCNc1oc(-c2ccc(Cl)cc2)nc1S(=O)(=O)c1ccccc1	x	-6	x	x	-6
CCOC(=O)c1ccc(-c2ccc3[nH]c4ccccc4c(=O)c3c2)cc1F	0	-1	9	31*	-2
Cc1ccc(S(=O)(=O)NCC(c2cccnc2)N2CCN(Cc3ccccc3)CC2)cc1 (stereo not drawn)	13	-7	-7	-8	-1
CCc1ccc(-n2nc(CO)c(C(=O)NCc3ccccn3)n2)cc1	x	x	4	x	x
COc1ccc(-n2nc([N+](=O)[O-])c(=NCCc3cccc(C)c3)n2O)cc1	0	65*	-5	6	8
CCCN[C@H]1CCc2nc(N)sc2C1	x	80*	x	x	74*
CCc1cc(=O)n2[nH]c(C)c(-c3ccc(OC)cc3)c2n1	0	-45	-17	34*	-4
O=C1CCCC/C1=C/Nc1cccc(C(F)(F)F)c1	0	-3	0	34*	-2
CCOC(=O)C1(C)CCCN1C(=O)c1csnn1 (stereo not drawn)	x	-2	x	x	-5
OC(CNCCc1ccc(C(F)(F)F)cc1)COC(c1ccccc1)c1ccccc1 (stereo not drawn)	7	-10	-5	31*	-3
SMILES	D2 ag-1	D2 PAM-1	D2 PAM-2	D2 antagonist	D2 ag-2
COc1ccccc1CO/N=C/NC(=O)c1c(OC)ccnc1Oc1ccc(F)cc1	1	-3	13	37*	-2
Cc1ccccc1NC(=O)Cc1nc(COC(=O)CNS(=O)(=O)c2cccc(Br)c2)cs1	0	-5	-8	35*	-1
NC(=O)COc1ncn(-c2ccccc2)n1	0	10	0	-4	3
Cc1ccc(Cl)c2sc(N3CCN(C(=O)C4CC4)CC3)nc12	1	x	12	x	x
O=C(Nc1ccccc1-c1nnn(CC(=O)N2CCCc3ccccc32)n1)c1ccc(Cl)cc1	1	-9	6	47*	0
COC(=O)c1sccc1S(=O)(=O)Nc1ccc(C(O)(C(F)(F)F)C(F)(F)F)cc1	x	-3	x	x	7
CS(=O)(=O)NN1C(=O)c2ccccc2NC1c1c[nH]c2ccccc12 (stereo not drawn)	0	0	13	12	-3
COc1ccc(C(=O)Nc2cccc(OC(=O)c3ccco3)c2)cc1	-2	-4	1	-2	-2
CN(C)CCCNC(=O)/C(=C\c1ccc(-c2cccc([N+](=O)[O-])c2)o1)NC(=O)c1ccccc1	1	-10	-1	37*	0
CCc1cc(=O)oc2cc(C)cc(OCC(=O)NC(Cc3c[nH]c4ccc(O)cc34)C(=O)O)c12 (stereo not drawn)	1	20	-12	48*	7
O=C1CCCN1CCCN=c1c([N+](=O)[O-])nn(-c2ccc(Cl)cc2)n1O	x	52*	6	x	9
CCn1c(=O)n(CC)c2cc(N3CCCCC3)c(NC(=O)Nc3cc(C)cc(C)c3)cc21	0	x	-3	x	x
CCC1CCCCN1C(=O)N[C@@H](CCSC)C(=O)OC (stereo partly drawn)	0	-3	-5	37*	-2
Cc1ccc(N2C(=O)C3C4C=CC(C4)C3C2=O)cc1 (stereo not drawn)	1	-4	51*	0	-3
Cc1ccc(C)c(NC(=O)CN(C)C(=O)c2ccc3c(=O)n4c(nc3c2)CCC4)c1	0	-29	-27	33*	-1
Cc1cccc(-c2cnc(C(O)c3ccc(-c4ccccc4)cc3)[nH]2)c1 (stereo not drawn)	x	-15	x	x	-5
CC1(C)CC(=O)C(=Cc2cn(CCC#N)nc2-c2ccc(Cl)cc2)C(=O)C1	3	-1	5	7	0
COc1ccc(CNC(=O)C2CCN(S(=O)(=O)c3cccc(C(F)(F)F)c3)CC2)cc1	0	11	-6	6	4
O=C(CNC(=O)c1cccc(-n2cnnn2)c1)Nc1ccc(F)c(F)c1	0	-2	-20	38*	-2
O=C(Cn1nc([N+](=O)[O-])nc1Br)NC(c1ccccc1)c1ccccc1	-1	58*	5	7	5
C=CCn1c(COc2ccc(F)cc2)nnc1SC(C)C(=O)NCC1CCCO1 (stereo not drawn)	0	-7	-13	61*	-4
O=C1C=CC2(O[C@H](c3ccccc3)[C@@H](c3ccccc3)O2)[C@H](Sc2ccccc2O)C1	x	-41	x	x	-8
N#CC1=C(N)N2C(=C(C#N)C1c1cccc(Br)c1)Nc1ccccc12 (stereo not drawn)	11	5	-7	39*	5
CCOc1ccc(Cc2onc3c2C(=O)CC(C)(C)C3)cc1OCC	-1	3	38*	1	1
O=C(Nc1ccc(S(=O)(=O)N2CCCCC2c2cccnc2)cc1)c1ccc(F)cc1 (stereo not drawn)	0	x	0	x	x
CC1CCN(CC(O)CN2c3ccccc3Sc3ccccc32)CC1 (stereo not drawn)	-2	-56	-26	71*	-6
COc1ccc(C(=O)NCc2cn3ccsc3n2)cc1OC	1	-2	33*	-5	-3
